{"source": "ChEMBL document CHEMBL1201862", "about": "“PubChem BioAssay data set” (2004)", "note": "Among all 57,000 sequences or so, about 2,500 (4.4%) were called active. Cut-off read from the data, not from the text of the source: active = GI50 up to about 1.1 µM and inactive = higher. These entries were drawn from the full list. Measured potencies and affinities stand elsewhere.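 Step 1: Grow cells in 96-well plates. Step 2: Expose to compound for 48 hours at 5 concentrations. Step 3: Interpolate endpoints linearly; if unreached, use highest concentration. Abbreviation: GI50, concentration required for 50% inhibition of growth.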"}
{"tested_on": "OVCAR-5", "assay": "NCI tumour cell line growth inhibition, 48 h", "units": {"GI50": "µM"}}
{"substance": "mu-(1,7-nanodiamine-N,N')bis-(cis-aminedichloroplatimum (II)), CHEMBL2146215", "GI50": "> 100"}
{"substance": "CISPLATIN, CHEMBL11359", "GI50": 4.51}
{"substance": "[Bis(aminomethyl)pentamethylenesilane]dichloropaltinum(II), CHEMBL2146202", "GI50": 3.38}
{"substance": "[Bis(aminomethyl)ethylmethylsilane]tetrachloroplatinum(IV), CHEMBL2146192", "GI50": 6.49}
{"substance": "[Bis(aminomethyl)pentamethylenesilane]tetrachloropaltinum(IV), CHEMBL2146204", "GI50": 6.27}
{"substance": "cis-Bis[[(trimethylsilyl)methyl]amino]tetrachloroplatinum(IV), CHEMBL2146191", "GI50": 30.3}
{"substance": "[Bis(aminomethyl)dimethylsilane]tetrachloroplatinum(IV), CHEMBL2146190", "GI50": 7.29}
{"substance": "[Bis(aminomethyl)dimethylsilane]dichloroplatinum (II), CHEMBL2146201", "GI50": 30.5}
{"substance": "[Bis(aminomethyl)tetramethylenesilane]dichloropaltinum(II), CHEMBL2146205", "GI50": 7.55}
{"substance": "[Bis(aminomethyl)tetramethylenesilane]tetrachloropaltinum(IV), CHEMBL2146189", "GI50": 4.22}
